Results on ten compounds are retold here after PubChem BioAssay (NCATS).

Inconclusive results are not listed. Values without a mark were called inactive. Calls come from the whole dose curve.
Potency is the fitted concentration of half-maximal effect.

A short description of the test: Cell Viability - BJ (AID 421).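 Note: cells exposed to compound for 40 hours at 37 °C before readout.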 The settings on record: BJ fibroblast viability, qHTS. From the text: NIH Chemical Genomics Center [NCGC]
NIH Molecular Libraries Screening Centers Network [MLSCN]
National Institutes of Environmental Health Sciences [NIEHS]
National Toxicology Program [NTP]
We have developed a 1536-well cell-based assay for quantitative high throughput screening (qHTS) against a number of cell lines to determine in vitro cytotoxicity of small molecules. This particular assay uses the BJ cell line from ATCC which is derived from normal human foreskin fibroblasts.
NCGC Assay Protocol Summary:
The CellTiter-Glo luminescent cell viability assay (Promega) is a homogeneous method to measure the number of viable cells in culture. The end point readout of this assay is based on quantitation of intracellular ATP, an indicator of metabolic activity, using the luciferase reaction. Luciferase catalyzes the oxidation of beetle Luciferin to oxyluciferin and light in the presence of ATP. The luminescent signal is proportional to amount of ATP present.
Using the CellTiter-Glo luminescent cell viability assay, the amount of cellular ATP was measured in the BJ cell line with complete culture medium following compound treatment for 40 hours. The assay was performed in opaque white Kalypsys 1536-well plates. In the screen, tamoxifen and doxorubicin were used as positive controls. Library compounds were measured for their ability to cause acute toxicity in the cell line, as reflected by a decrease in intracellular ATP levels, in a concentration-dependent manner. Data were normalized to the controls for basal activity (DMSO only) and 100% inhibition (100 uM tamoxifen). AC50 values were determined from concentration-response data modeled with the standard Hill equation.
qHTS protocol fo CellTiter Glo BJ cellular assay
[Step] [Parameter] [Value] [Description]
1. Reagent; 5 uL; 1500 BJ cells/well
2. Time; 5 hr; 37 °C incubation
4. Controls; 23 nL; Tamoxifen 0.34 uM to 100 uM & Doxorubicin 0.02 nM to 100 uM
5. Time; 40 hr; 37 °C incubation
6. Reagent; 5 uL; CellTiter Glo reagent
7. Time; 20 min; Room Temperature
8. Detection; Luminescence; Viewlux plate reader
Keywords: cell viability, cytotoxicity, BJ cell line, luminescence, NTPHTS, NTPHTS_NCGC, NIEHS, EPA, DSSTox, MLSMR, MLSCN, NIH Roadmap, qHTS, NCGC
A general note: qHTS replaces the single test concentration by a dilution series.
As for `Oc1ccc(Cl)cc1Cc1ccccc1`, the Potency is more than 92 µM.

For `CCOP(=S)(OCC)Oc1cc(C)nc(C(C)C)n1`, the Potency is more than 92 µM.

As to `N[C@@H](Cc1ccc(N(CCCl)CCCl)cc1)C(=O)O`, the Potency is more than 92 µM.

Consider `Oc1cccc2cccnc12`, for which the Potency was more than 92 µM.

In the case of `CCCC(C)(COC(N)=O)COC(=O)NC(C)C` (stereo not given), the Potency is more than 92 µM.

`NCC(O)c1ccc(O)cc1` (stereo not given): the Potency was more than 92 µM.

On to `Oc1ccccc1-c1ccccc1`, for which the Potency is more than 92 µM.

Turning to `OCCOc1ccccc1`, the Potency was more than 92 µM.

`c1ccc2c(c1)Nc1ccccc1S2`: the Potency was more than 92 µM.

With `CNCC(O)c1ccc(O)cc1` (stereo not given), the Potency is more than 92 µM.
